According to PubChem BioAssay (NCATS):
Results filed as inconclusive are left out. Activity calls are given as the source filed them. Unless noted, calls follow the shape of the dose curve; as a rule, active = well fitted curve in the direction sought with a large enough effect; inconclusive = small, poorly fitted or top-dose-only effect, or another doubt; inactive = no such curve, though single readings can be large; an effect the other way counts as inactive or inconclusive.

Key:
[1] = test system: WaGa; test: qHTS assay to identify novel small-molecules to repurpose for Merkel cell carcinoma treatment (AID 1296009); conditions: MCC and control cell lines, CellTiter-Glo viability, 72 h; series mostly up to 46 µM; also: nearly all actives have a fitted effect of over 60% in size; also: potency is read from the fitted curve at half-maximal effect
Method in brief: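 72 hr, 37 degree celsius; NPC 8-pt / MIPE 11-pt dose response; compound pinned in DMSO; CellTiter-Glo, 10 min RT, luminescence; normalized to no-cell and DMSO controls.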

[2] = test system: C33A; test: Primary qHTS to identify gynecologic anti-cancer compounds using libraries of approved drugs and bioactive compounds (AID 1345084); conditions: Gynecologic cancer cell panel viability, ATPlite luminescence, 48 h; series mostly up to 57.5 µM; also: nearly all actives have a fitted effect of over 55% in size; also: potency is read from the fitted curve at half-maximal effect
Method in brief: (§1)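 Cells, 1,000 per well, plated 16 h, then exposed 48 h at 37 C to compounds. Viability by ATPlite luminescence after 15 min at room temperature.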

[3] = test system: CASKI; test: as above; conditions: Gynecologic cancer cell panel viability, ATPlite luminescence, 48 h; series mostly up to 57.5 µM
Method in brief: as §1

[4] = test system: Es-2; test: as above; conditions: Gynecologic cancer cell panel viability, ATPlite luminescence, 48 h; series mostly up to 57.5 µM
Method in brief: as §1

[5] = test system: HeLa; test: as above; conditions: Gynecologic cancer cell panel viability, ATPlite luminescence, 48 h; series mostly up to 57.5 µM
Method in brief: as §1

[6] = test system: Hek293T; test: as above; conditions: Gynecologic cancer cell panel viability, ATPlite luminescence, 48 h, control line for the selectivity index; series mostly up to 57.5 µM
Method in brief: as §1

[7] = test system: JEG-3; test: as above; conditions: Gynecologic cancer cell panel viability, ATPlite luminescence, 48 h; series mostly up to 57.5 µM
Method in brief: as §1

[8] = test system: OV90; test: as above; conditions: Gynecologic cancer cell panel viability, ATPlite luminescence, 48 h; series mostly up to 57.5 µM
Method in brief: as §1

[9] = test system: PA-1; test: as above; conditions: Gynecologic cancer cell panel viability, ATPlite luminescence, 48 h; series mostly up to 57.5 µM
Method in brief: as §1

[10] = test system: SKOV3; test: as above; conditions: Gynecologic cancer cell panel viability, ATPlite luminescence, 48 h; series mostly up to 57.5 µM
Method in brief: as §1

[11] = test system: Tov-21-G; test: as above; conditions: Gynecologic cancer cell panel viability, ATPlite luminescence, 48 h; series mostly up to 57.5 µM
Method in brief: as §1

[12] = test system: Tov112D; test: as above; conditions: Gynecologic cancer cell panel viability, ATPlite luminescence, 48 h; series mostly up to 57.5 µM
Method in brief: as §1

[13] = Drug repurposing screens with cells derived from glioblastoma tumor samples (AID 1345199); conditions: GBM patient neurospheres viability, ATP luminescence, 48 h; also: nearly all actives have a fitted effect of over 40% in size; also: potency is read from the fitted curve at half-maximal effect; as to activity, negative = cell killing: % is scaled to controls: 0 for no effect and ±100 for the full control effect
Method in brief: (§2)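 Four patient lines of CD133+ GBM neurospheres were screened at several concentrations; hits were retested in those lines plus three slower-growing GBM lines, using 48-hour treatment and ATP-based viability.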

[14] = test system: astro; test: as above; conditions: viability, ATP luminescence, 48 h; series mostly up to 45.9 µM
Method in brief: as §2

[15] = biological target: Nuclear receptor subfamily 1 group I member 2 (Rattus norvegicus) (UniProt Q9R1A7); test: qHTS assay for small molecule activators of the rat pregnane X receptor (rPXR) signaling pathway (AID 651751; call rule not given here; also: 0% is about no effect); conditions: rPXR reporter cells, luciferase (One-Glo), 24 h
Sequence of Nuclear receptor subfamily 1 group I member 2 (Rattus norvegicus) (Q9R1A7 whole entry, looked up): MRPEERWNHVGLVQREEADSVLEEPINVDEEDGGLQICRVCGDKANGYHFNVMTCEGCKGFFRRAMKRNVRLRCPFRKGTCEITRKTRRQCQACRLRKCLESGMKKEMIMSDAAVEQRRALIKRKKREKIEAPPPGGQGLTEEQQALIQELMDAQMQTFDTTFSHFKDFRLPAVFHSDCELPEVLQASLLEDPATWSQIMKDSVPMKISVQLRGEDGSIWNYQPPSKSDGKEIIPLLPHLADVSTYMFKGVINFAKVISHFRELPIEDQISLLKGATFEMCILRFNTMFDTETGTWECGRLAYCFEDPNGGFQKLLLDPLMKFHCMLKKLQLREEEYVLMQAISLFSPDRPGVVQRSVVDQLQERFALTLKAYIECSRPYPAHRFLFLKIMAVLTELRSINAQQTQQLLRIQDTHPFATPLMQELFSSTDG

[16] = test system: CAOV3; test: Primary qHTS to identify gynecologic anti-cancer compounds using libraries of approved drugs and bioactive compounds (AID 1345084); conditions: Gynecologic cancer cell panel viability, ATPlite luminescence, 48 h; series mostly up to 57.5 µM; also: nearly all actives have a fitted effect of over 55% in size; also: potency is read from the fitted curve at half-maximal effect
Method in brief: as §1

[17] = qHTS assay for small molecule activators of the human pregnane X receptor (PXR) signaling pathway (AID 720659; call rule not given here; also: 0% is about no effect)
[18] = at 45.9 µM (top of the series), tumour line B
[19] = at 45.9 µM (top of the series), tumour line D
[20] = at 46 µM (top of the series), tumour line A
[21] = at 46.1 µM (top of the series), tumour line C
[22] = at 20 µM (top of the series), tumour line C
[23] = at 21.2 µM (top of the series), tumour line B
[24] = at 21.2 µM (top of the series), tumour line D
[25] = at 21.3 µM (top of the series), tumour line A

CCCCC/C(C=O)=C\c1ccccc1
inactive: Potency [1] | Potency [2] | Potency [3] | Potency [4] | Potency [5] | Potency [6] | Potency [7] | Potency [8] | Potency [9] | Potency [10] | Potency [11] | Potency [12] | activity, negative = cell killing [13, 18] -2.87% | activity, negative = cell killing [13, 19] -16.9% | activity, negative = cell killing [13, 20] -24.2% | activity, negative = cell killing [13, 21] -7.86% | Potency [14]

CC(C)C(=O)c1c(C(C)C)nn2ccccc12
active: Potency ([13]; tumour line A) 8.91 µM
inactive: Potency [1] | Potency [2] | Potency [3] | Potency [4] | Potency [5] | Potency [6] | Potency [7] | Potency [8] | Potency [9] | Potency [10] | Potency [11] | Potency [12] | activity, negative = cell killing [13, 18] -5.19% | activity, negative = cell killing [13, 21] -20.7% | Potency [14]

C[C@]12CC[C@@H]3c4ccc(O)cc4CC[C@H]3[C@@H]1CCC2=O
active: Potency [5] 28.2 µM
inactive: Potency [1] | Potency [2] | Potency [3] | Potency [4] | Potency [6] | Potency [7] | Potency [8] | Potency [9] | Potency [10] | Potency [11] | Potency [12] | activity, negative = cell killing [13, 18] -16.5% | activity, negative = cell killing [13, 19] -20.7% | activity, negative = cell killing [13, 21] -9.33% | Potency [14] | max response [15] 1.32%

CC1(C)S[C@@H]2[C@H](NC(=O)Cc3ccccc3)C(=O)N2[C@H]1C(=O)O (tested in a mixture with another compound)
inactive: Potency [1] | Potency [2] | Potency [3] | Potency [4] | Potency [5] | Potency [6] | Potency [7] | Potency [8] | Potency [9] | Potency [10] | Potency [11] | Potency [12] | activity, negative = cell killing [13, 18] -3.74% | activity, negative = cell killing [13, 19] -13.1% | activity, negative = cell killing [13, 20] -22.7% | activity, negative = cell killing [13, 21] -9.44% | Potency [14]

CC[N+](CC)(CC)CCOc1ccc(/C=C/c2ccccc2)cc1
active: Potency [1] 1.88 µM | Potency [2] 14.1 µM | Potency [16] 10 µM | Potency [7] 31.6 µM | Potency [8] 17.8 µM | Potency [9] 2.51 µM | Potency [10] 10 µM | Potency [11] 25.1 µM

COc1cc2[nH]c(=O)[nH]c(=O)c2cc1OC
inactive: Potency [1] | Potency [2] | Potency [3] | Potency [4] | Potency [5] | Potency [6] | Potency [7] | Potency [8] | Potency [9] | Potency [10] | Potency [11] | Potency [12] | activity, negative = cell killing [13, 22] -13.5% | activity, negative = cell killing [13, 23] -9.77% | activity, negative = cell killing [13, 24] 1.35% | activity, negative = cell killing [13, 25] -29.6% | Potency [14]

Nc1nc2c(ncn2CCC(CO)CO)c(=O)[nH]1
inactive: Potency [1] | Potency [2] | Potency [3] | Potency [4] | Potency [5] | Potency [6] | Potency [7] | Potency [8] | Potency [9] | Potency [10] | Potency [11] | Potency [12] | activity, negative = cell killing [13, 18] -8.7% | activity, negative = cell killing [13, 19] 3.63% | activity, negative = cell killing [13, 21] -21.6% | Potency [14]

Nc1ccc(S(=O)(=O)NC(=O)c2ccccc2)cc1
inactive: Potency [1] | Potency [2] | Potency [3] | Potency [4] | Potency [5] | Potency [6] | Potency [7] | Potency [8] | Potency [9] | Potency [10] | Potency [11] | Potency [12] | activity, negative = cell killing [13, 22] -23.5% | activity, negative = cell killing [13, 23] -10.1% | activity, negative = cell killing [13, 24] -27.1% | activity, negative = cell killing [13, 25] -8.76% | Potency [14]

O=c1cc[nH]c(=S)[nH]1
inactive: Potency [1] | Potency [2] | Potency [3] | Potency [4] | Potency [5] | Potency [6] | Potency [7] | Potency [8] | Potency [9] | Potency [10] | Potency [11] | Potency [12] | activity, negative = cell killing [13, 18] -6.45% | activity, negative = cell killing [13, 19] -10.9% | activity, negative = cell killing [13, 21] -27.1% | Potency [14]

O=S(=O)(O)NC1CCCCC1
inactive: Potency [1] | Potency [2] | Potency [3] | Potency [4] | Potency [5] | Potency [6] | Potency [7] | Potency [8] | Potency [9] | Potency [10] | Potency [11] | Potency [12] | activity, negative = cell killing [13, 18] -10.5% | activity, negative = cell killing [13, 19] -5.78% | activity, negative = cell killing [13, 20] -19.1% | Potency [14] | max response [15] 1.16% | outcome [17]

NC(=O)c1ncn([C@@H]2O[C@H](CO)[C@@H](O)[C@H]2O)c1N
inactive: Potency [1] | Potency [2] | Potency [3] | Potency [4] | Potency [5] | Potency [6] | Potency [7] | Potency [8] | Potency [9] | Potency [10] | Potency [11] | Potency [12] | activity, negative = cell killing [13, 18] -9.5% | activity, negative = cell killing [13, 19] -4.13% | activity, negative = cell killing [13, 20] -19.7% | activity, negative = cell killing [13, 21] -3.52% | Potency [14]

CN1CCC[C@@H]1Cc1c[nH]c2ccc(CCS(=O)(=O)c3ccccc3)cc12
active: Potency ([13]; tumour line A) 14.1 µM
inactive: Potency [1] | Potency [2] | Potency [3] | Potency [4] | Potency [5] | Potency [6] | Potency [7] | Potency [8] | Potency [9] | Potency [10] | Potency [11] | Potency [12] | activity, negative = cell killing [13, 18] -21.2% | Potency [14]
